Molecules are shown by their SMILES. This is part of a sample that, as a whole, favours compounds with a hit. Of some 79,000 tested, about 15% had one in any assay. Calls of active or inactive are those of the source. No stated cut-off is given here; in the data, active means growth inhibition above about 70%; inactive means the rest.

The first assay can be described thus: NCI Yeast Anticancer Drug Screen. Data for the mec2-1 strain (AID 157). The settings on record: S. cerevisiae mec2-1 strain, at 50.0 µM (retest, dose inferred, filed as 5.0), hits give high values. In a few lines: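 Each compound was tested on mec2-1 yeast, a strain altered in DNA damage repair or cell cycle control. Growth inhibition is reported relative to vehicle.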
Consider `CCCCCCCCCCCCCCOC(=O)C(N)Cc1ccc(O)cc1` (stereo not given), for which the growth inhibition is 98% (active).
Take `CN(C)c1ccc(C(O)(Cc2cccc(C#N)c2)c2ccc(N(C)C)cc2)cc1`: the growth inhibition is -6% (inactive).
Turning to `O=C(NNC(=O)c1cccc(C(=O)NNC(=O)c2ccc(Cl)c(Cl)c2)n1)c1ccc(Cl)c(Cl)c1`, the growth inhibition was 66% (inactive).
For `C=C1C(=O)O[C@H]2[C@H](OC(C)=O)[C@@H](C)CCC/C(C)=C/CC[C@@]3(C)O[C@@H]3C[C@@H]12`, the growth inhibition was 99% (active).
Still for that read-out and setting: the result for `O=C(c1ccccc1)C1OC1c1ccccc1Cl` (stereo not given) reads 21% (inactive); that for `[N-]=[N+]=Nc1ccc(SSCCC(=O)ON2C(=O)CCC2=O)cc1`, 98% (active).
On to `Cc1cc(N(CCC#N)CCC#N)ccc1/C(N=Nc1cccc([N+](=O)[O-])c1)=N/NC(=O)c1cc(Cl)ccc1O`, for which the growth inhibition is 25% (inactive).
The same measure, in the same setting: to `CC(C)/C(Cl)=N\OC(=O)Nc1ccc(S(N)(=O)=O)cc1` belongs 28% (inactive); to `CCCCCCCCCCCCCC(=O)OCC(O)CO` (stereo not given), 28% (inactive); to `O=C1C=CC(=O)N1C1CCCCC1`, 100% (active).
On the same count and under the same terms, to `CCCCCCCCCCCC(=O)OCC1OC(n2cc(F)c(=O)[nH]c2=O)C(N)C(O)C1O` (stereo not given) belongs 31% (inactive); to `CN(C)c1ccc(C2C=C(c3ccccc3)Oc3ccccc32)cc1` (stereo not given), 96% (active).
As to `CS(=O)(=O)OCCN(CCOS(C)(=O)=O)c1ccc(C=Nc2cccc(Cl)c2)cc1`, the growth inhibition is 91% (active).
For `O=C1C(=O)N(c2cc(Cl)ccc2Cl)C(=O)C(=O)C1c1nc2ccccc2o1`, the growth inhibition is 15% (inactive).
For the compound `CC1=NC(=Cc2ccc(Cl)cc2)C(=O)N1n1c(-c2ccccc2)nc2ccccc2c1=O`, the growth inhibition was 83% (active).
The same measure, in the same setting: the result for `C/C(=N/Nc1ccc([N+](=O)[O-])cc1[N+](=O)[O-])C1=CCC(C(C)(C)C)CC1` (stereo not given) reads -11% (inactive); that for `Cc1ccc(C)c(N2C(=O)C(=O)C(c3nc4ccccc4o3)/C(=N\NC(=O)c3ccccc3O)C2=O)c1` (stereo not given), 29% (inactive); that for `O=C(/C=C/C=C/c1ccccc1)c1ccco1`, 5% (inactive).
For the compound `O=C1CCC(=O)c2c1c(O)c1ccncc1c2O`, the growth inhibition was 99% (active).
`CNC(=O)OC(C)CN1c2ccccc2Sc2ccc(Cl)cc21` (stereo not given): the growth inhibition was 99% (active).
Same read-out and setting: the result for `c1coc(C2=Nc3cccc4cccc(c34)N2)c1` reads 62% (inactive); that for `CCOC(=O)[C@]12CCC[C@@]1(O)NC(=O)c1cnccc12`, 99% (active); that for `Cc1cccc(C)c1N1C(=O)C2Nc3ccccc3SC2C1=O` (stereo not given), 94% (active).
Turning to `CCc1cccc(C(C)(C)C)c1NC(=S)N/C=C(\c1ccccc1)S(=O)Cc1ccccc1` (stereo not given), the growth inhibition was 70% (active).
Same read-out and setting: to `CC(=O)Nc1ccc(-c2cnc3ccccc3c2)cc1` belongs 15% (inactive); to `OCC(CO)C1c2cccc3ccc4cccc1c4c23`, 24% (inactive).
Regarding `O=C1CC(=S)NC(=S)N1`, the growth inhibition is -1% (inactive).
The same measure, in the same setting: to `Cc1c2ccnc(C(N)=O)c2c(C)c2c1[nH]c1ccccc12` belongs 98% (active).
Still for that read-out and setting: to `CCC(=O)Sc1ccccc1C(=O)Nc1ccc(Cl)cc1` belongs 64% (inactive).
Take `O=C(O)c1c(Cl)c(Cl)c(Cl)c(Cl)c1-c1c2cc(I)c(=O)c(I)c-2oc2c(I)c(O)c(I)cc12`: the growth inhibition is 99% (active).
Turning to `C=C/C=C/CC=C`, the growth inhibition was -41% (inactive).
Still for that read-out and setting: the result for `Cc1ccccc1N1CCN(c2c3c(nc4ccccc24)CCCCC3)CC1` reads 94% (active); that for `N/N=C(\N)c1ccc2ccc3cccnc3c2n1`, 73% (active); that for `CCCCCC(CCCCC)C(=O)O`, 52% (inactive).
For `O=Cc1cc(S(=O)(=O)c2ccc(O)c(C=O)c2)ccc1O`, the growth inhibition is 38% (inactive).
In the case of `Cc1ccc(C)c(N2C(=O)C(=O)C(c3nc4ccccc4o3)C(=O)C2=O)c1`, the growth inhibition was 99% (active).
The same measure, in the same setting: the result for `COC(=O)c1cc(C)c2sc3ccccc3c2c1C` reads 23% (inactive).
The same measure, in the same setting: the result for `O=C1NC(=O)N(c2ccc(Cl)c(Cl)c2)C1=O` reads 8% (inactive).
For `Clc1ccc2oc(N3CCCCC3)nc2c1`, the growth inhibition is -3% (inactive).
Regarding `Cc1ccc(N=NC(C(=O)c2ccccc2)C(=O)c2ccccc2)cc1`, the growth inhibition is 97% (active).

The assay is the same for the next values; noted with them: S. cerevisiae mec2-1 strain, at 50.0 µM, hits give high values.
For the compound `CCCCCCCCCCCCCCOC(=O)C(N)Cc1ccc(O)cc1` (stereo not given), the growth inhibition is 99.2% (active).
`CN(C)c1ccc(C(O)(Cc2cccc(C#N)c2)c2ccc(N(C)C)cc2)cc1`: the growth inhibition is 55.9% (inactive).
Consider `O=C(NNC(=O)c1cccc(C(=O)NNC(=O)c2ccc(Cl)c(Cl)c2)n1)c1ccc(Cl)c(Cl)c1`, for which the growth inhibition was 45.8% (inactive).
For the compound `C=C1C(=O)O[C@H]2[C@H](OC(C)=O)[C@@H](C)CCC/C(C)=C/CC[C@@]3(C)O[C@@H]3C[C@@H]12`, the growth inhibition is 94.2% (active).
On the same count and under the same terms, the result for `O=C(c1ccccc1)C1OC1c1ccccc1Cl` (stereo not given) reads -4.4% (inactive).
Still for that read-out and setting: the result for `[N-]=[N+]=Nc1ccc(SSCCC(=O)ON2C(=O)CCC2=O)cc1` reads 98.8% (active).
`Cc1cc(N(CCC#N)CCC#N)ccc1/C(N=Nc1cccc([N+](=O)[O-])c1)=N/NC(=O)c1cc(Cl)ccc1O`: the growth inhibition was 47% (inactive).
For the compound `CC(C)/C(Cl)=N\OC(=O)Nc1ccc(S(N)(=O)=O)cc1`, the growth inhibition was 18.8% (inactive).
As to `CCCCCCCCCCCCCC(=O)OCC(O)CO` (stereo not given), the growth inhibition was 6.1% (inactive).
The same measure, in the same setting: to `O=C1C=CC(=O)N1C1CCCCC1` belongs 99.7% (active); to `CCCCCCCCCCCC(=O)OCC1OC(n2cc(F)c(=O)[nH]c2=O)C(N)C(O)C1O` (stereo not given), 91% (active).
On the same count and under the same terms, the result for `CN(C)c1ccc(C2C=C(c3ccccc3)Oc3ccccc32)cc1` (stereo not given) reads 97% (active).
On to `CS(=O)(=O)OCCN(CCOS(C)(=O)=O)c1ccc(C=Nc2cccc(Cl)c2)cc1`, for which the growth inhibition was 86.5% (active).
For `O=C1C(=O)N(c2cc(Cl)ccc2Cl)C(=O)C(=O)C1c1nc2ccccc2o1`, the growth inhibition is 37.9% (inactive).
The same measure, in the same setting: the result for `CC1=NC(=Cc2ccc(Cl)cc2)C(=O)N1n1c(-c2ccccc2)nc2ccccc2c1=O` reads 70.2% (active).
For the compound `C/C(=N/Nc1ccc([N+](=O)[O-])cc1[N+](=O)[O-])C1=CCC(C(C)(C)C)CC1` (stereo not given), the growth inhibition was -32.5% (inactive).
On the same count and under the same terms, to `Cc1ccc(C)c(N2C(=O)C(=O)C(c3nc4ccccc4o3)/C(=N\NC(=O)c3ccccc3O)C2=O)c1` (stereo not given) belongs 55.2% (inactive); to `O=C(/C=C/C=C/c1ccccc1)c1ccco1`, 90.3% (active); to `O=C1CCC(=O)c2c1c(O)c1ccncc1c2O`, 99.3% (active).
In the case of `CNC(=O)OC(C)CN1c2ccccc2Sc2ccc(Cl)cc21` (stereo not given), the growth inhibition is 84.5% (active).
Regarding `c1coc(C2=Nc3cccc4cccc(c34)N2)c1`, the growth inhibition is 10.3% (inactive).
In the case of `CCOC(=O)[C@]12CCC[C@@]1(O)NC(=O)c1cnccc12`, the growth inhibition was 97.7% (active).
On the same count and under the same terms, the result for `Cc1cccc(C)c1N1C(=O)C2Nc3ccccc3SC2C1=O` (stereo not given) reads 98.7% (active).
As to `CCc1cccc(C(C)(C)C)c1NC(=S)N/C=C(\c1ccccc1)S(=O)Cc1ccccc1` (stereo not given), the growth inhibition was 46.2% (inactive).
On the same count and under the same terms, to `CC(=O)Nc1ccc(-c2cnc3ccccc3c2)cc1` belongs 6.2% (inactive); to `OCC(CO)C1c2cccc3ccc4cccc1c4c23`, 17.8% (inactive).
Same read-out and setting: to `O=C1CC(=S)NC(=S)N1` belongs -1.7% (inactive).
In the case of `Cc1c2ccnc(C(N)=O)c2c(C)c2c1[nH]c1ccccc12`, the growth inhibition was 48.1% (inactive).
Take `CCC(=O)Sc1ccccc1C(=O)Nc1ccc(Cl)cc1`: the growth inhibition is 92.9% (active).
On to `O=C(O)c1c(Cl)c(Cl)c(Cl)c(Cl)c1-c1c2cc(I)c(=O)c(I)c-2oc2c(I)c(O)c(I)cc12`, for which the growth inhibition is 92.1% (active).
`C=C/C=C/CC=C`: the growth inhibition is 1.2% (inactive).
Same read-out and setting: to `Cc1ccccc1N1CCN(c2c3c(nc4ccccc24)CCCCC3)CC1` belongs 97% (active); to `N/N=C(\N)c1ccc2ccc3cccnc3c2n1`, 42.3% (inactive); to `CCCCCC(CCCCC)C(=O)O`, 70.2% (active).
On the same count and under the same terms, to `O=Cc1cc(S(=O)(=O)c2ccc(O)c(C=O)c2)ccc1O` belongs 98.7% (active).
On the same count and under the same terms, to `Cc1ccc(C)c(N2C(=O)C(=O)C(c3nc4ccccc4o3)C(=O)C2=O)c1` belongs 99.3% (active); to `COC(=O)c1cc(C)c2sc3ccccc3c2c1C`, 5.3% (inactive).
`O=C1NC(=O)N(c2ccc(Cl)c(Cl)c2)C1=O`: the growth inhibition is 36.5% (inactive).
Consider `Clc1ccc2oc(N3CCCCC3)nc2c1`, for which the growth inhibition was 99.2% (active).
Regarding `Cc1ccc(N=NC(C(=O)c2ccccc2)C(=O)c2ccccc2)cc1`, the growth inhibition was 93.3% (active).

The values are drawn from PubChem BioAssay (NCI).
